Out of some 350,000 compounds screened, about 990 (0.28%) were called active. About 2% were inconclusive and are not listed. The call rests on the fitted dose curve; in most records, active means well fitted inhibition curve with a large enough effect; inconclusive means small, poorly fitted or top-dose-only effect; inactive means no such curve, though single readings can be large or run the other way. Only a selection was taken, and actives are over-represented in it overall.
Each molecule was assayed against Tyrosyl-DNA phosphodiesterase 1 (Homo sapiens) (UniProt Q9NUW8) (assay: qHTS Assay for Inhibitors of Tyrosyl-DNA Phosphodiesterase (TDP1)). Conditions: recombinant TDP1, AlphaScreen DNA substrate cleavage; series mostly up to 130 µM; activity change, negative = inhibition: at the top concentration.
Sequence of Tyrosyl-DNA phosphodiesterase 1 (Homo sapiens) (Q9NUW8 whole entry, looked up): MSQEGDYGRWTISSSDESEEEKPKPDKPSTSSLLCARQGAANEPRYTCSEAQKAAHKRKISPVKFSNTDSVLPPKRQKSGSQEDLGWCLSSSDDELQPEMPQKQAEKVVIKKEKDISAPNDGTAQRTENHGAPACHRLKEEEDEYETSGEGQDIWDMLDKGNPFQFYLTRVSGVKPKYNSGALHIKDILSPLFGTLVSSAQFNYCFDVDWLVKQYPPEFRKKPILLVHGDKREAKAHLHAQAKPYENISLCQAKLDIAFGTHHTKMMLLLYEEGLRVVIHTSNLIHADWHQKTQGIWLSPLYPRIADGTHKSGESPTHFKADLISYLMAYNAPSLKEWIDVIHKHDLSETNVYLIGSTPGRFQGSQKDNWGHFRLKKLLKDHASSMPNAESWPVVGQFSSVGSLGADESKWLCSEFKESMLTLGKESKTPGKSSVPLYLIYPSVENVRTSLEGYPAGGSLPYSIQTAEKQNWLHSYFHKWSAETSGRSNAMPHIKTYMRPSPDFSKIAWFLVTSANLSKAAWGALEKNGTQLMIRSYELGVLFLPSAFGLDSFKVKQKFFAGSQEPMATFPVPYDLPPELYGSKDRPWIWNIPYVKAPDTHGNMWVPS
Procedure, shortened: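 Steps: enzyme plus compound, 15 min RT; add biotin/phosphotyrosine-FITC oligonucleotide (15 nM final), react 5 min; add donor/acceptor beads (10 ug/ml final), 10 min; read AlphaScreen. Tdp1 at 1 nM final.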
Further: nearly all actives have a fitted effect of over 40% in size.
On the % scale 0 is the no-effect control and ±100 the full control effect; potency means the concentration at half of the fitted maximal effect.

Activity change, negative = inhibition, inactive:
O=S1(=O)N=C(Oc2cccc(Br)c2)c2ccccc21 1.26%
CC(C)c1ccc(C2CC(=O)N3CN(C4CCCCC4)CSC3=C2C#N)cc1 (stereo not drawn) 4.65%
COc1cccc(NC(=O)C(=O)NCC(c2ccc3c(c2)OCO3)N2CCN(C)CC2)c1 (stereo not drawn) 4.4%
Oc1ccc(/C=C/c2c(F)cccc2F)c2cccnc12 -16.6%
CCOC(=O)Cn1c(=O)n(-c2ccccc2OC)c2nc(-c3cccc(F)c3)nc(C(N)=O)c21 7.69%
CCc1ccc(OCCCn2c(CCCNC(=O)C3CCCCC3)nc3ccccc32)cc1 1.74%
CN1C(=O)/C(=C\c2ccc(-c3ccccc3)o2)SC1=S 8.48%
O=C(OCC#CCSc1nnc(-c2ccco2)o1)c1ccc(F)cc1 -3.06%
O=C1CSc2ccc(C(=O)NCc3ccccn3)cc2N1 0.216%
CCN1CCN(c2cc(C)c3cc(NC(=O)c4cc(Cl)ccc4OC)ccc3n2)CC1 5.88%
COc1cccc(Cn2c(SCc3ccc(C(=O)N4CCC(C)CC4)cc3)nc3ccncc32)c1 5.06%
CCSc1nnc(NC(=O)c2cc(=O)c3cc(C)c(C)cc3o2)s1 3.68%
COc1ccc(-c2nc3sc(CCNC(=O)C(C)(C)C)c(C)n3n2)cc1 2.6%
COC(=O)Cc1ccc(N(Cc2ccccc2F)S(=O)(=O)c2ccc(Br)cc2)cc1 5.26%
O=S(=O)(c1cccc(C(F)(F)F)c1)N1CCN(c2nc(-c3cccs3)nc3ccccc23)CC1 -0.0669%
Cc1cccc(NC(=O)CN2C(=O)c3ccccc3C2=O)c1C 3.47%
Cc1cccc(Nc2nc(-c3ccccc3)cs2)n1 8%
COc1ccc(NC(=O)CCN2C(=O)/C(=C/c3ccc4c(c3)OCO4)SC2=S)cc1 2.5%
C=CCNC(=O)c1ccc2nc(-c3ccco3)c(-c3ccco3)nc2c1 -9.19%
C=CC(COCc1ccccc1)N(Cc1ccccc1)S(=O)(=O)c1ccccc1Br (stereo not drawn) -12.1%
COc1cc(C(=O)NCCc2csc3nc(-c4ccccc4C)nn23)cc(OC)c1OC 8.88%
COc1cccc(OC2=NS(=O)(=O)c3ccccc32)c1 2.37%
COC(=O)c1ccc(NC(=O)CSc2n[nH]c(-c3ccccc3)n2)cc1 8.11%

Potency, active:
Cc1cc(C)c2nc(-c3ccco3)cc(C(=O)O)c2c1 3.55 µM
C=CCCN(Cc1ccccc1)S(=O)(=O)c1ccccc1Br 39.8 µM
Cc1ccc(C(=O)O)cc1-c1ccc(/C=C2\SC(=O)N(CC(=O)Nc3ccc4c(c3)OCO4)C2=O)o1 10 µM
Cc1ccnc2nc(C(=O)Nc3nnc(-c4ccccc4)o3)nn12 50.1 µM
Cc1ccc2nc(-c3ccncc3)cc(C(=O)Nc3ccc(OC(F)F)cc3)c2c1 50.1 µM
